Here are results for 59 compounds from PubChem BioAssay AID1626 (SRMLSC, 2009).

Values joined by “and” are separate entries in the source; they are usually repeats but may differ in a detail not shown here. Identical values can stand only once. Among all 220,000 compounds or so, about 2,000 (0.91%) were called active. About 2% were inconclusive and are not listed. Only a sample is shown. Potency and affinity values are given separately. Unmarked numbers belong to inactive results. Rule as the data show it: inconclusive = inhibition above about 80% without an active follow-up result; inactive = below that; test concentration not stated here.

This experiment in a line: M. tuberculosis H37Rv growth inhibitors, H37Rv strain (AID 1626).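 Also: bacteria incubated seven days before Alamar blue readout; 0% = bacteria only wells and 100% = bacteria with antibiotic wells.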 The settings on record: stronger effect = higher value, concentration not given here.
Consider `O=C(CCc1ccccc1)NC1CCSC1=O` (centres undefined), for which the inhibition is -9.93%.
The figure for `FC(F)(F)c1cc(CCN2C(=S)NC[C@@H]2CC2CCCCC2)cc(C(F)(F)F)c1` is -1.6%.
To `NC1=NC[C@@H](Cc2ccc(O)cc2)N1CCC12CC3CC(CC(C3)C1)C2` belongs 20.2%; to `NC1=NC[C@H](Cc2ccc(O)cc2)N1CC1CCCCC1`, -3.49%; to `NC1=NC[C@H](Cc2ccccc2)N1CC1CCCCC1`, -8.5%.
Consider `NC1=NC[C@@H](Cc2ccc(O)cc2)N1CCc1cc(C(F)(F)F)cc(C(F)(F)F)c1`, for which the inhibition was 11.5%.
As for `CCCCN1C(N)=NC[C@@H]1Cc1ccc(O)cc1`, the inhibition was -2.68%.
On to `NC1=NC[C@H](c2ccccc2)N1CCCCC1CCCCC1`, for which the inhibition is 52.1%.
On to `NC1=NC[C@@H](Cc2ccc(O)cc2)N1CC1CCCCC1`, for which the inhibition is -0.61%.
To `COC(=O)c1ccc(COc2ccccc2/C=C(\C#N)C(=O)NC(C)C)cc1` belongs 4.92%.
The figure for `COc1ccc(-n2c(O)c(C(C)=NCc3ccco3)c(=O)[nH]c2=O)cc1` is 2.3%.
The figure for `CCOC(=O)C1=C(CSc2nc(-c3ccccc3)ccc2C#N)OC(N)=C(C#N)C1c1ccccc1` (centres undefined) is -11.5%; for `CCn1c(CCc2nc3ccccc3[nH]2)n[nH]c1=S` it is -3.65%; for `COc1ccccc1NC(=O)N1CCN(c2ccnc3cc(Cl)ccc23)CC1` it is 9.81%.
Turning to `CC(=O)N1CCN(c2ccnc3cc(Cl)ccc23)CC1`, the inhibition is -0.19%.
To `Cc1cccc(Cl)c1NC(=O)N1CCN(c2ccnc3cc(Cl)ccc23)CC1` belongs 0.44%; to `Cc1ccc(F)cc1NC(=O)N1CCN(c2ccnc3cc(Cl)ccc23)CC1`, 25.6%.
Regarding `O=C(N/N=C/c1ccc2c(c1)OCO2)c1cc(-c2ccccc2)nc2ccccc12`, the inhibition was 9.28%.
`CC1CCCCC1NC(=O)COc1ccc(-n2cnnn2)cc1` (centres undefined): the inhibition was 3.54%.
To `COc1ccc(/C=N/NC(=O)Cn2cnc3c2c(=O)n(C)c(=O)n3C)cc1` belongs 0.48%; to `CCc1ccc(C(C(=O)NC(C)(C)CC)N(Cc2ccco2)C(=O)Cn2nnc3ccccc32)cc1` (centres undefined), 2.42%.
The figure for `COc1ccc(NS(=O)(=O)c2ccc(Cl)c(NC(=O)c3cccnc3Cl)c2)cc1` is 9.9%.
Consider `O=[N+]([O-])c1cccc2c(Cl)ccnc12`, for which the inhibition is -5.33%.
The figure for `Cc1ccc(O)c(C(=O)CC(=O)c2cccc(F)c2)c1` is 62.1%; for `Cc1ccc(C(=O)CC(=O)c2ccc(C(C)(C)C)cc2)cc1` it is 3.46%; for `Cc1ccc(C(=O)CNc2ccc(Cl)cc2)cc1` it is -1.34%.
With `Cc1ccc(NCCC(=O)c2ccc(Cl)cc2)cc1`, the inhibition is 51.3%.
To `Cc1ccc(C(=O)CNc2cccc(Cl)c2)cc1` belongs -5.8%; to `CC(C)(C)c1ccc(C(=O)NNC(=O)c2ccc(Cl)cc2)cc1`, 1.17%.
The figure for `CCOC(=O)c1c(CS(=O)(=O)c2ccccc2)n(C)c2cc(Br)c(O)c(CN(C)C)c12` is -0.08%.
The figure for `COc1cccc(N=Nc2c(N)[nH]n3c(=O)cc(-c4ccccc4)nc23)c1` is 70.2%.
As for `CCC(Oc1ccccc1)C(=O)N1CCN(c2ccccn2)CC1` (centres undefined), the inhibition was 0.51%.
On to `O=C(Nc1ccc(-c2nnn(CC(=O)N3CCN(C(=O)c4ccco4)CC3)n2)cc1)c1ccccc1F`, for which the inhibition is -1.57%.
Consider `O=C(O)/C=C/C(=O)NC1CC1`, for which the inhibition is -1.35%.
To `Cc1ccc(N/C=C(\C2OC(=O)c3ccccc32)[N+](=O)[O-])c(C)c1` (centres undefined) belongs 0.81%; to `O=C1OC(/C(=C\Nc2ccc(F)cc2F)[N+](=O)[O-])c2ccccc21` (centres undefined), 6.38%; to `O=C(c1cccc([N+](=O)[O-])c1)N1CCN(c2cccc(Cl)c2)CC1`, 2.48%.
To `O=C(c1ccc([N+](=O)[O-])s1)N1CCN(c2ccccc2)CC1` belongs 2.71%; to `COc1ccc(C2Nc3ccccc3C(=O)N2c2ccccc2)cc1COc1ccccn1` (centres undefined), 6.87%.
The figure for `CCN(CC)CCNS(=O)(=O)c1ccc(C(=O)NN)cc1` is 2.36%; for `Cc1cccc(C)c1OCc1nnc2c3cnn(C)c3ncn12` it is -9.69%; for `COC(=O)c1c(C)oc(C)c1S(=O)(=O)N(C)C1CCCCC1` it is -4.71%.
For `C(=Nc1ccc(Nc2ccccc2)cc1)c1ccc2ccccc2c1`, the inhibition is 51.2%.
To `O=[N+]([O-])c1ccc(N=Cc2ccc(Br)c([N+](=O)[O-])c2)cc1` belongs 8.65%; to `COc1ccc(C(=O)CN2C3=NCCCN3c3ccccc32)cc1OC`, -2.22%.
For `CCc1c(C(=O)N/N=C/c2ccsc2)csc1C`, the inhibition was -6.79%.
On to `CCc1ccc(C(=O)NC(C(=O)O)C(C)C)cc1` (centres undefined), for which the inhibition is -19.3%.
Regarding `COc1cccc(NC(=O)CCSc2ccc3ccccc3n2)c1`, the inhibition is 28.7%.
As to `COc1ccc(NC(=O)CCSc2ccc3ccccc3n2)cc1`, the inhibition was 70.9%.
To `Cc1cc(C)n2nc(N)c(N=Nc3cccc(Cl)c3)c2n1` belongs 79.8%; to `Cc1nc(S/C(=C/c2ccc(-c3ccc(C(=O)O)cc3)o2)C(=O)O)n[nH]1`, -17.2%; to `CC(=O)c1ccc(-c2ccc(/C=C(/Sc3n[nH]c(C)n3)C(=O)O)o2)cc1`, 6.55%.
To `O=c1oc2ccccc2c(N2CCCCC2)c1CN1CCCCC1` belongs 1.71%.
The figure for `COc1ccc(OC)c(NC(=O)c2cc3ccccc3o2)c1` is 7.13%; for `COc1ccc(OC(=O)c2cc3ccccc3o2)cc1` it is 0.38%; for `O=C1CCCC2=C1C(c1ccncc1)c1c(nc(SCc3ccccc3Cl)[nH]c1=O)N2` (centres undefined) it is 11.3%.
On to `CC[C@@H](C)C(NC(=O)OC(C)(C)C)c1cn([C@@H](CCC(=O)OC(C)(C)C)C(=O)N2CCN(C(=O)OC(C)(C)C)CC2)nn1` (some centres undefined), for which the inhibition is -1.45%.
To `O=C(c1ccc(COc2ccccc2Cl)o1)N1CCN(Cc2ccc3c(c2)OCO3)CC1` belongs -0.88% and 13.3%.
The figure for `O=C(c1ccc(COc2c(F)c(F)c(F)c(F)c2F)o1)N1CCN(Cc2ccc3c(c2)OCO3)CC1` is -9.41%.
